# Source: the supplement of paper PMC12282887
# ± gives the standard deviation of the averaged measurements.
# Legend:
# Assay in all cases: promoter activity interaction Z-score (Lux/OD deviation from empty-vector control); higher = stronger promoter induction by the compound
# [1] = tested on: E. coli BW25113 acrABp lux reporter
# How it was run: (§1)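 E. coli BW25113 (wild type or marA, soxS or rob deletion) carrying low-copy luxCDABE promoter reporters grew in 40 µl LB Lennox in 384-well plates at 37°C. Each compound was tested at four 1:2 dilutions in biological duplicates. OD600 and luminescence were read every 30 min for 12 h. Areas were taken over 0–8 h (wild type) or 1–9 h (mutants), and wells below 10% of median growth area were removed. The score is the Z-transformed residual of growth-normalised luminescence fitted against the empty-vector control.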
# [2] = tested on: E. coli BW25113 micFp lux reporter
# How it was run: as §1
# [3] = tested on: E. coli BW25113 ompFp lux reporter
# How it was run: as §1
# [4] = tested on: E. coli BW25113 robp lux reporter
# How it was run: as §1
# [5] = tested on: E. coli BW25113 soxSp lux reporter
# How it was run: as §1
# [6] = tested on: E. coli BW25113 tolCp lux reporter
# How it was run: as §1
# [7] = 11.9 µg/ml, genetic background: wild type
# [8] = 11.9 µg/ml, genetic background: ΔmarA
# [9] = 11.9 µg/ml, genetic background: Δrob
# [10] = 11.9 µg/ml, genetic background: ΔsoxS
# [11] = 23.7 µg/ml, genetic background: wild type
# [12] = 23.7 µg/ml, genetic background: ΔmarA
# [13] = 23.7 µg/ml, genetic background: Δrob
# [14] = 23.7 µg/ml, genetic background: ΔsoxS
# [15] = 47.4 µg/ml, genetic background: wild type
# [16] = 47.4 µg/ml, genetic background: ΔmarA
# [17] = 47.4 µg/ml, genetic background: Δrob
# [18] = 47.4 µg/ml, genetic background: ΔsoxS
# [19] = 94.8 µg/ml, genetic background: wild type
# [20] = 94.8 µg/ml, genetic background: ΔmarA
# [21] = 94.8 µg/ml, genetic background: Δrob
# [22] = 94.8 µg/ml, genetic background: ΔsoxS
smiles,measurement,setting,value
NCCc1ccc(O)c(O)c1 [Dopamine],promoter activity interaction Z-score,[1]; [7],0.174 ± 0.27
same,promoter activity interaction Z-score,[1]; [8],-0.87 ± 0.6
same,promoter activity interaction Z-score,[1]; [9],-0.259 ± 0.25
same,promoter activity interaction Z-score,[1]; [10],0.316 ± 0.49
same,promoter activity interaction Z-score,[1]; [11],-0.0683 ± 0.28
same,promoter activity interaction Z-score,[1]; [12],-0.0201 ± 0.65
same,promoter activity interaction Z-score,[1]; [13],-0.428 ± 0.0062
same,promoter activity interaction Z-score,[1]; [14],-0.0876 ± 0.18
same,promoter activity interaction Z-score,[1]; [15],0.18 ± 0.084
same,promoter activity interaction Z-score,[1]; [16],-1.12 ± 0.53
same,promoter activity interaction Z-score,[1]; [17],-0.499 ± 0.094
same,promoter activity interaction Z-score,[1]; [18],-0.0203 ± 0.46
same,promoter activity interaction Z-score,[1]; [19],-0.304 ± 0.4
same,promoter activity interaction Z-score,[1]; [20],-0.754 ± 0.56
same,promoter activity interaction Z-score,[1]; [21],-0.623 ± 0.094
same,promoter activity interaction Z-score,[1]; [22],-0.852 ± 0.031
same,promoter activity interaction Z-score,[2]; [7],-0.0957 ± 0.4
same,promoter activity interaction Z-score,[2]; [8],-0.00669 ± 0.09
same,promoter activity interaction Z-score,[2]; [9],-0.0714 ± 0.048
same,promoter activity interaction Z-score,[2]; [10],-0.289 ± 0.13
same,promoter activity interaction Z-score,[2]; [11],0.149 ± 0.39
same,promoter activity interaction Z-score,[2]; [12],0.0171 ± 0.089
same,promoter activity interaction Z-score,[2]; [13],-0.0648 ± 0.13
same,promoter activity interaction Z-score,[2]; [14],-0.0534 ± 0.087
same,promoter activity interaction Z-score,[2]; [15],-0.077 ± 0.31
same,promoter activity interaction Z-score,[2]; [16],-0.0143 ± 0.025
same,promoter activity interaction Z-score,[2]; [17],-0.12 ± 0.027
same,promoter activity interaction Z-score,[2]; [18],-0.221 ± 0.014
same,promoter activity interaction Z-score,[2]; [19],-0.3274 ± 0.00091
same,promoter activity interaction Z-score,[2]; [20],0.0328 ± 0.11
same,promoter activity interaction Z-score,[2]; [21],-0.149 ± 0.093
same,promoter activity interaction Z-score,[2]; [22],-0.745 ± 0.067
same,promoter activity interaction Z-score,[3]; [7],0.401 ± 0.57
same,promoter activity interaction Z-score,[3]; [8],-0.363 ± 0.16
same,promoter activity interaction Z-score,[3]; [9],-0.182 ± 0.48
same,promoter activity interaction Z-score,[3]; [10],-0.36 ± 0.38
same,promoter activity interaction Z-score,[3]; [11],-0.18 ± 0.33
same,promoter activity interaction Z-score,[3]; [12],0.285 ± 0.88
same,promoter activity interaction Z-score,[3]; [13],-0.131 ± 0.68
same,promoter activity interaction Z-score,[3]; [14],-0.722 ± 0.37
same,promoter activity interaction Z-score,[3]; [15],0.112 ± 0.24
same,promoter activity interaction Z-score,[3]; [16],-0.55 ± 0.36
same,promoter activity interaction Z-score,[3]; [17],-0.52 ± 0.2
same,promoter activity interaction Z-score,[3]; [18],-0.843 ± 0.13
same,promoter activity interaction Z-score,[3]; [19],-0.811 ± 0.18
same,promoter activity interaction Z-score,[3]; [20],-0.358 ± 0.12
same,promoter activity interaction Z-score,[3]; [21],-0.473 ± 0.64
same,promoter activity interaction Z-score,[3]; [22],-1.22 ± 0.11
same,promoter activity interaction Z-score,[4]; [7],0.58 ± 0.43
same,promoter activity interaction Z-score,[4]; [8],-0.0165 ± 0.28
same,promoter activity interaction Z-score,[4]; [9],-0.285 ± 0.42
same,promoter activity interaction Z-score,[4]; [10],-0.285 ± 0.27
same,promoter activity interaction Z-score,[4]; [11],0.285 ± 0.52
same,promoter activity interaction Z-score,[4]; [12],1.42 ± 1.2
same,promoter activity interaction Z-score,[4]; [13],-0.0375 ± 0.68
same,promoter activity interaction Z-score,[4]; [14],0.593 ± 1.6
same,promoter activity interaction Z-score,[4]; [15],0.737 ± 0.14
same,promoter activity interaction Z-score,[4]; [16],-0.645 ± 0.12
same,promoter activity interaction Z-score,[4]; [17],-0.805 ± 0.17
same,promoter activity interaction Z-score,[4]; [18],-1.1 ± 0.16
same,promoter activity interaction Z-score,[4]; [19],-0.828 ± 0.0096
same,promoter activity interaction Z-score,[4]; [20],0.583 ± 0.9
same,promoter activity interaction Z-score,[4]; [21],-1.32 ± 0.2
same,promoter activity interaction Z-score,[4]; [22],-2.04 ± 0.13
same,promoter activity interaction Z-score,[5]; [7],0.474 ± 0.25
same,promoter activity interaction Z-score,[5]; [8],-0.0183 ± 0.11
same,promoter activity interaction Z-score,[5]; [9],-0.0377 ± 0.026
same,promoter activity interaction Z-score,[5]; [10],-0.0441 ± 0.24
same,promoter activity interaction Z-score,[5]; [11],0.394 ± 0.015
same,promoter activity interaction Z-score,[5]; [12],0.0576 ± 0.031
same,promoter activity interaction Z-score,[5]; [13],-0.0399 ± 0.15
same,promoter activity interaction Z-score,[5]; [14],-0.277 ± 0.03
same,promoter activity interaction Z-score,[5]; [15],0.201 ± 0.11
same,promoter activity interaction Z-score,[5]; [16],-0.0617 ± 0.12
same,promoter activity interaction Z-score,[5]; [17],-0.00712 ± 0.2
same,promoter activity interaction Z-score,[5]; [18],-0.3 ± 0.13
same,promoter activity interaction Z-score,[5]; [19],-0.211 ± 0.15
same,promoter activity interaction Z-score,[5]; [20],-0.1512 ± 0.0014
same,promoter activity interaction Z-score,[5]; [21],-0.176 ± 0.19
same,promoter activity interaction Z-score,[5]; [22],-0.581 ± 0.061
same,promoter activity interaction Z-score,[6]; [7],0.393 ± 0.4
same,promoter activity interaction Z-score,[6]; [8],-0.496 ± 0.057
same,promoter activity interaction Z-score,[6]; [9],-0.398 ± 0.89
same,promoter activity interaction Z-score,[6]; [10],0.889 ± 0.7
same,promoter activity interaction Z-score,[6]; [11],0.663 ± 0.58
same,promoter activity interaction Z-score,[6]; [12],0.117 ± 0.58
same,promoter activity interaction Z-score,[6]; [13],-0.413 ± 0.2
same,promoter activity interaction Z-score,[6]; [14],-0.0415 ± 0.32
same,promoter activity interaction Z-score,[6]; [15],-0.164 ± 0.13
same,promoter activity interaction Z-score,[6]; [16],-0.559 ± 0.79
same,promoter activity interaction Z-score,[6]; [17],-0.226 ± 0.6
same,promoter activity interaction Z-score,[6]; [18],-0.165 ± 0.64
same,promoter activity interaction Z-score,[6]; [19],-0.754 ± 0.24
same,promoter activity interaction Z-score,[6]; [20],-0.55 ± 0.46
same,promoter activity interaction Z-score,[6]; [21],-0.192 ± 0.73
same,promoter activity interaction Z-score,[6]; [22],-1 ± 0.74
